Our source for the Potency values is PubChem BioAssay AID686978 (National Center for Advancing Translational Sciences (NCATS), 2013).

Hit rate of the full screen: of about 420,000 compounds, about 64,000 (15%) were called active. Inconclusive results (about 27%) are left out. The call rests on the fitted dose curve; in most records, active means well fitted inhibition curve with a large enough effect; inconclusive means small, poorly fitted or top-dose-only effect; inactive means flat fitted curve, though single readings scatter. These entries were drawn from the full list. Entries that show only a call come without a potency.
Potency means the concentration at half of the fitted maximal effect.

The assay is described as follows: qHTS for Inhibitors of human tyrosyl-DNA phosphodiesterase 1 (TDP1): qHTS in cells in absence of CPT. Further: nearly all actives have a fitted effect of over 55% in size. The conditions noted are these: DT40 Tdp1-/- hTDP1 cells, no CPT, ATP luminescence, 48 h; activity change, negative = growth inhibition: at 46.2 µM (top of the series). In outline:
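Camptothecin absent (DMSO only). Human TDP1-complemented DT40 knockout cells, 400 cells/well, 37 °C for minimum 48 hr; ATP measured via CellTiter-Glo, 30 min dark incubation, luminescence.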
On to `O=C(Nc1ccccc1Cl)N1CCC(CN2CCCCC2)CC1`, for which the Potency entry is “inactive”.
With `C/C(CC(O)(/C=N/O)c1ccccc1)=N\O` (configuration not stated) the entry was “inactive”.
Turning to `COc1ccccc1/C=C/C1=NC(=C\N(C)C)/C(=O)O1`, the Potency was 20.6 µM (active).
With `Cc1ccc(CS(=O)(=O)CCC(=O)NC2CC2)cc1`, the Potency result is “inactive”.
With `CCOC(=O)c1sc(NC(=O)/C=C/c2ccc(C(C)C)cc2)c(C(=O)OCC)c1C` the entry was “inactive”; with `CC(C)c1nc2ccc(C(=O)O)cc2[nH]1`, “inactive”; with `Cc1ccc(-c2nnc(Nc3ccc(C(=O)N(C)C)cc3)c3ccccc23)cc1S(N)(=O)=O`, “inactive”.
The value for `COc1cccc(COC(=O)C2CCN(S(=O)(=O)c3ccc(Cl)cc3)CC2)c1OC` was “inactive”.
The value for `CC1CN(C(=O)CN2C(=O)NC(C)(c3ccccc3)C2=O)CC(C)O1` (configuration not stated) was “inactive”.
As for `Cc1ccc(S(=O)(=O)N(CC(=O)N2CCc3ccccc3C2)c2cccc(Cl)c2)cc1`, the Potency is 20.6 µM (active).
The value for `COc1ccc(-c2nnco2)cc1OC` was “inactive”; that for `O=C(O)Cc1sc(-c2ccccc2)nc1-c1cccs1` was “inactive”.
The value for `O=C(Nc1ccc(S(=O)(=O)Nc2nccs2)cc1)c1cc(=O)[nH]c2ccccc12` was “inactive”.
Regarding `CCOC(=O)c1nc(N)sc1C(=O)OCC`, the Potency result was “inactive”.
The value for `Cc1ccc(C)c2sc(NC(=O)c3ccc(S(=O)(=O)N4CCCC4)cc3)nc12` was 29.1 µM (active); that for `COc1ccc(-c2cn(-c3ccc(OC)cc3)c(=S)[nH]2)cc1` was 18.4 µM (active).
Take `CCOc1ccc(NC(=O)N2CCN(CC)CC2)cc1`: the Potency result was “inactive”.
With `O=c1ccn([C@@H]2O[C@H](COP(=O)(O)OP(=O)(O)OP(=O)(O)O)[C@@H](O)[C@H]2O)c(=O)[nH]1`, the Potency result was “inactive”.
With `O=C(OCC(=O)N1CCCC1=O)c1cc(S(=O)(=O)N2CCOCC2)ccc1Cl` the entry was “inactive”; with `C[C@@H](NC(=O)OC(C)(C)C)c1nnc(S(=O)(=O)Cc2ccccc2)o1`, 1.03 µM (active).
With `COc1ccccc1-c1ccnc(-n2ncc(C(=O)NCCCN3CCOCC3)c2C)n1` the entry was “inactive”; with `CC(=O)Oc1ccc(OC(C)=O)c2c1C1C=CC2CC1`, 16.4 µM (active); with `Cc1ccc(NC(=O)CNCc2ccccn2)cc1S(=O)(=O)N(C)C`, “inactive”.
With `COc1ccccc1-c1cc(C(F)(F)F)nc(S(=O)(=O)CCCC(=O)Nc2cc(C)ccc2O)n1` the entry was “inactive”.
For the compound `O=C1/C(=C/c2cccs2)SC(=S)N1C1CCS(=O)(=O)C1` (configuration not stated), the Potency was 18.4 µM (active).
With `COc1ccc(CN2CCCC(N3CCc4ccccc4C3)C2)c(O)c1` (configuration not stated) the entry was “inactive”; with `CCCCN1C(=O)CCC(C(=O)O)C1c1ccc(OC)cc1` (configuration not stated), “inactive”; with `O=C(CCc1ccccc1)Nc1nn[nH]n1`, “inactive”.
With `CNC(=O)CN1C(=O)NC(c2ccccc2)(c2ccccc2)C1=O` the entry was “inactive”; with `CSc1ncccc1C(=O)OCC(=O)N1CCOCC1`, “inactive”; with `CCCCc1ccc(NC(=S)N2CCCC(CO)C2)cc1` (configuration not stated), “inactive”.
For `CCOC(=O)C1=C(C)NC(SC)=NC1c1ccccc1` (configuration not stated), the Potency entry is “inactive”.
With `CCOC(=O)C1CCCN(C(=O)C2CCN(c3nnc(-n4cccc4)s3)CC2)C1` (configuration not stated) the entry was “inactive”.
With `CCN(CC)S(=O)(=O)c1ccc(N2CCOCC2)c(NC(=O)c2ccc(=O)n(C)n2)c1` the entry was “inactive”.
The value for `O=S1(=O)CCC(NC(=S)SCc2ccccc2Br)C1` (configuration not stated) was 18.4 µM (active).
Regarding `Cc1ccnc2nc(C(=O)Nc3nnc(-c4ccccc4)o3)nn12`, the Potency entry was “inactive”.
With `CC(C)c1ccc(NC(=S)NNc2ccc(Cl)c(C(=O)O)c2)cc1` the entry was “inactive”; with `CCC(C)NC(=O)c1cc(Cl)ccc1OC` (configuration not stated), “inactive”; with `CN(C)NC(=O)C(NC(=O)c1ccc(N)cc1)C12CC3CC(CC(C3)C1)C2` (configuration not stated), “inactive”.
The value for `Cn1cc(CN2CCC(C(O)CCc3ccccc3)CC2)c(-c2ccccc2F)n1` (configuration not stated) was “inactive”.
With `CCN(c1ncnc2c1cnn2-c1ccc(C)cc1)C1CCCCC1` the entry was “inactive”.
As for `O=C(C1CCN(C2CCN(Cc3cccc4c3OCO4)CC2)CC1)N1CCOCC1`, the Potency result was “inactive”.
The value for `COc1ccc2c(CC(=O)NNC(=O)c3ccccc3F)coc2c1` was “inactive”; that for `Cc1ccc(C(NC(=O)N2CCCC2)C(Cl)(Cl)Cl)cc1F` (configuration not stated) was 20.6 µM (active); that for `O=C(O)c1n[nH]nc1-c1ccccc1` was “inactive”.
The value for `Cn1c(=O)[nH]c(=O)c2c1nc(N1CCN(C(c3ccccc3)c3ccccc3)CC1)n2CCO` was 16.4 µM (active); that for `CCN(CC)c1ccc(C(=O)c2cnc(/N=C/N(C)C)s2)cc1` was “inactive”; that for `COc1cc2c(cc1OC)[C@@H](Cc1cc(OC)c(OC)c(OC)c1)[N+](C)(CCCOC(=O)CC/C=C/CCC(=O)OCCC[N+]1(C)CCc3cc(OC)c(OC)cc3[C@H]1Cc1cc(OC)c(OC)c(OC)c1)CC2` (some centres not stated) was “inactive”.
Consider `COc1ccc(C2CC(c3cccc(OC)c3)=NN2c2ccc(S(N)(=O)=O)cc2)cc1` (configuration not stated), for which the Potency entry is “inactive”.
With `FC(F)(F)C1CCCN(c2nsc3ccccc23)C1` (configuration not stated) the figure was 2.59 µM (active); with `CN(CC(=O)Nc1ccc(F)c(F)c1F)C(=O)C1CC(=O)N(C2CCCC2)C1` (configuration not stated), “inactive”.
`CSc1ccc(CCNC(=O)CS(=O)(=O)Cc2nc(-c3ccccc3F)oc2C)cc1`: the Potency entry is “inactive”.
With `COc1ccc(S(=O)(=O)N2CCN(C(=O)c3cccs3)CC2)cc1OC` the entry was “inactive”; with `O=C(CCN1CCCCC1)Nc1ccc(F)c(F)c1`, “inactive”; with `CCCC(=O)C1=C(N(C)c2ccccc2)CC(C)(C)C(C(=O)OC)C1=O` (configuration not stated), “inactive”.
Regarding `CCNC(=O)C1(C)CCCN1C(=O)c1ccc(N(C)C)cc1` (configuration not stated), the Potency result is “inactive”.
The value for `C#CCN(C[C@@H]1[C@@H](OC(=O)NC2CC2)[C@@H](OC(=O)NC2CC2)Cn2c(=O)ccc(=O)n21)S(=O)(=O)c1ccc(C)cc1` was 14.6 µM (active).
For the compound `COc1ccccc1Cn1c(C)nnc1-c1cnn(C)c1N`, the Potency entry is “inactive”.
On to `Cc1ccc(S(=O)(=O)N2CCCCC2)cc1NC(=O)[C@@H]1CCCN1C(=O)c1cccs1`, for which the Potency result was “inactive”.
The value for `Cc1nonc1C(=O)N/N=C/c1ccc(O)cc1` was “inactive”.
With `COC1=NC2=NCCN2C(OC)=N1` the entry was “inactive”; with `CC1CCN(C(=O)C2CCN(S(=O)(=O)N3CCC4(CC3)OCCO4)CC2)CC1`, “inactive”; with `Cn1c2c(c(=O)n(C)c1=O)CN(Cc1ccco1)CN2`, “inactive”.
The value for `COc1ccc(C(=O)Nc2sc(C)c(C)c2CN2CCOCC2)cc1` was 23.1 µM (active); that for `CSc1ncc(Cl)c(C(=O)Nc2cc(C)ccc2C)n1` was “inactive”; that for `CS(=O)(=O)Nc1ccc(C(=O)N2CCCC2)cc1` was “inactive”.
Turning to `CCn1c(SCC(=O)Nc2ccc(Br)cc2)nc2sc3c(c2c1=O)CCN(C)C3`, the Potency result is “inactive”.
With `CCC(C)N1C(=O)S/C(=C/c2ccc(Sc3nc4ccccc4[nH]3)o2)C1=O` (configuration not stated), the Potency was 11.2 µM (active).
The value for `CCOC(=O)C1=C(CN2CCc3ccccc32)NC(=O)NC1c1cc(C)ccc1C` (configuration not stated) was 12.6 µM (active); that for `Cc1ccc(-c2ccnc(-n3ncc(C(=O)N(C)Cc4cccc5ncccc45)c3C3CC3)n2)o1` was “inactive”.
In the case of `Cc1ccc(-n2ncc3c2CC(C)(C)CC3NC(=O)Cc2c(C)noc2C)cc1` (configuration not stated), the Potency is 23.1 µM (active).
With `CCOC(=O)C1CCCN(C(=O)c2cccc(S(=O)(=O)N3CCOCC3)c2)C1` (configuration not stated) the entry was “inactive”; with `Cc1ccc(S(=O)(=O)N2CCC(=O)N([C@H](COCc3ccccc3)Cc3ccccc3)CC2)cc1`, 18.4 µM (active).
Take `O=C(COC(=O)c1cccs1)NCc1cccs1`: the Potency entry is “inactive”.
The value for `COc1cccc(C(c2c(O)cc(C)n(Cc3ccco3)c2=O)N2CCN(c3ccccc3)CC2)c1` (configuration not stated) was “inactive”; that for `Nc1cc(C(F)(F)F)ccc1N1CCOCC1` was “inactive”; that for `Cc1ccc(-c2nnc(SCC(=O)N/N=C/c3cccs3)n2-c2ccc(C)cc2)cc1` was 14.6 µM (active).
The value for `O=C(OCc1ccc([N+](=O)[O-])cc1)c1ccccn1` was “inactive”; that for `CC(Sc1nnc(C2CC2)n1C1CC1)C(=O)Nc1ccc(C(N)=O)cc1` (configuration not stated) was “inactive”; that for `Cc1ccc(C)c(C(=O)N2CCC(n3nccc3NC(=O)C3CC3)CC2)c1` was “inactive”.
The value for `CCCNC(=O)C1(C)CCN(Cc2csc(-c3ccc(Cl)cc3)n2)C1` (configuration not stated) was 16.4 µM (active); that for `Cc1cccn2c(=O)nc(SCC(=O)NCc3ccccc3Cl)nc12` was “inactive”.
As to `Cc1c(Cl)cccc1NC(=O)NCc1ccc(C)n1C`, the Potency entry is “inactive”.
The value for `CC(C)C[C@H]1CNC(=O)C(=O)N1C[C@@H]1CCCN1C[C@H](Cc1ccccc1)N1C[C@H](CC(C)C)N(CC2CCCCCC2)C(=O)C1=O` was “inactive”; that for `CN1CCN(S(=O)(=O)c2ccc(NC(=O)C3CCCO3)cc2)CC1` (configuration not stated) was “inactive”; that for `COc1ccc2[nH]c(=S)cc(C)c2c1` was “inactive”.
The value for `COC(=O)Cc1nc2c(N)nc(N)nc2[nH]c1=O` was “inactive”; that for `COc1ccc(C(=O)N2CCC(C(=O)Nc3ccc(C)cc3)CC2)cc1` was 10.3 µM (active); that for `CCOc1ccc(Cn2c(SCCCCC#N)nc3c2c(=O)n(C)c(=O)n3C)cc1OCC` was “inactive”.
With `O=C1NC(=O)C(c2ccc(Cl)cc2)N1` (configuration not stated) the entry was “inactive”.
Take `NC(=O)COc1ccc2c3c(c(=O)oc2c1)CCCCC3`: the Potency result is “inactive”.
The value for `CCCCNC(=O)c1cc(-c2ccc(Cl)c(Cl)c2)on1` was “inactive”; that for `CCC(Sc1nncn1C)C(=O)Nc1nnc(-c2ccc(Cl)cc2)s1` (configuration not stated) was “inactive”; that for `Cc1ccc(OCC(=O)N2CCN(S(=O)(=O)c3ccc(Cl)s3)CC2)cc1C` was “inactive”.
The value for `O=C1CC(c2ccccc2)=NN1c1ccc([N+](=O)[O-])cc1` was 16.4 µM (active); that for `COc1ccc(-c2noc(-c3ccc(C)cc3)n2)cc1` was “inactive”.
The value for `Cc1ccc(C)c2c1cc(C)c1nnc(SCC(=O)Nc3cccc(C(=O)O)c3)n12` was “inactive”.
As to `CCOc1ccc(CCNC(=O)Cn2nc(CC)n3c(cc4sc(CC)cc43)c2=O)cc1OCC`, the Potency result was “inactive”.
The value for `COc1ccc(C2c3ccc(O)cc3Oc3ncn(CCCO)c(=N)c32)cc1OC` (configuration not stated) was “inactive”; that for `Cc1ccc(C23CC4CC(CC(C(=O)NCC(=O)O)(C4)C2)C3)cc1` was “inactive”; that for `Cc1[nH][nH]c(=O)c1N=Nc1ccccc1` was “inactive”.
With `Cc1ccc(S(=O)(=O)NNC(=O)Nc2cccc3ccccc23)cc1` the entry was “inactive”; with `Cc1cccc(C)c1NC(=O)c1ccc(CN2CCc3ccccc3C2)cc1`, 20.6 µM (active).
For the compound `Cc1nn(Cc2ccccc2)c(C)c1NS(=O)(=O)c1ccccc1`, the Potency result was “inactive”.
In the case of `COc1ccc(S(=O)(=O)N2CCOCC2)cc1C(=O)NC1CCCCC1`, the Potency result is “inactive”.
The value for `COc1ccccc1-c1nc(NCCNC(C)=O)c2ccccc2n1` was “inactive”.
As for `CCOC(=O)c1c(C)[nH]c(C)c1S(=O)(=O)NCC(=O)NCc1cccc(C)c1`, the Potency entry is “inactive”.
With `C/C(CC(=O)Nc1cccc(C(F)(F)F)c1)=N\NC(=O)C(=O)NCC(C)C` the entry was “inactive”; with `Nc1ccn(CC(=O)N2CCN(c3ccccn3)CC2)c(=O)n1`, “inactive”; with `CCOc1ccccc1N(C)C(=O)c1cc2c(s1)-c1ccccc1OC2`, 16.4 µM (active).
The value for `Cc1cc2c(cc1C)N(Cc1ccccc1)C1=NCCCN12` was 13 µM (active).
With `CC(=O)Nc1cccc(C(=O)OCC(=O)c2ccc3c(c2)OCO3)c1` the entry was “inactive”.
